The list shows a part of the results. Unmarked numbers belong to inactive results. Calls of active or inactive are those of the source.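 The calls were made as follows: active = mean inhibition over four retests above 40%; inactive = the rest.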
Molecular target: C-X-C chemokine receptor type 6 (Homo sapiens) (UniProt O00574)
Test: CXCR6 beta-arrestin signal inhibition by hits – cell-based, single concentration, luminescence, confirmation (AID 602409);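 also: receptor stimulated with 10 nM CXCL16 agonist; beta-galactosidase fragment complementation upon beta-arrestin recruitment to receptor; plate controls were CXCL16 plus DMSO for no effect and DMSO without CXCL16 for full effect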
Conditions: CHO-K1 CXCR6 PathHunter beta-arrestin, at 20 µM, hits give high values

Sequence of C-X-C chemokine receptor type 6 (Homo sapiens) (O00574 whole entry, looked up, the tested form may be a part): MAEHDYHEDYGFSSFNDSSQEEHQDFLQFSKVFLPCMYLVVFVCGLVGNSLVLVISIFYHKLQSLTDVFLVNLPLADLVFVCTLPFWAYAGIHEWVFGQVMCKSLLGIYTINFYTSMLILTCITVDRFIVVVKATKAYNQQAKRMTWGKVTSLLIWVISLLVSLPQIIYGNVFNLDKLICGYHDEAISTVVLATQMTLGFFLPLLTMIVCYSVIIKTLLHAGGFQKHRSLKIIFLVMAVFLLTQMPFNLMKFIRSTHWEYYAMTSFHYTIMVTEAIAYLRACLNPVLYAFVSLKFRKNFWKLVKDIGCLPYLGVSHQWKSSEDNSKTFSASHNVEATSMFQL

Structure (SMILES)	inhibition
O=C(Nc1ccccc1Cl)/C(Cl)=C(\Cl)S(=O)c1ccccc1 (centres undefined)	81% (active)
Cc1cc(C(=O)NCCCc2ccccc2)no1	9.46%
Cc1ccc(-n2[nH]c(C)c(/C=N/N3C(=O)c4cccc5cccc(c45)C3=O)c2=O)cc1	60.2% (active)
CC(=O)Nc1cc(-c2ccc(N3CCN(C)CC3)cc2)cn2c(-c3ccc(F)cc3)cnc12	31.3%
O=C(CSc1cccc2cccnc12)N/N=C/c1cccnc1	67.2% (active)
O=C1C=CC(=O)N1c1ccc(N2CCCCC2)cc1	63.5% (active)
CCCCNC(=S)N/N=C1\CCCCc2ccccc21	24.7%
COC(=O)/C=C\C(=O)Nc1cccc([N+](=O)[O-])c1	45.6% (active)
COCCCNC(=S)NC(=O)c1ccc([N+](=O)[O-])cc1	19.8%
CCC(=O)OCCNc1nc(-c2ccccc2)nc2ccccc12	11.6%
CC(=O)/C(=N\Nc1ccc(Cl)cc1Cl)Sc1cccc2cccnc12	81% (active)
CCN(CC)CCn1c(N)c(S(=O)(=O)c2ccccc2)c2nc3ccccc3nc21	55% (active)
Cc1cc(C)nc(S/C=C/C(=O)c2ccccc2)n1	41.5% (active)
O=C(C1CC(=O)N(C2CCCCC2)C1)N1CCN(c2ccccc2)CC1 (centres undefined)	3.17%
C/C(=N\NC(=O)Cc1ccc(Cl)cc1)c1ccccn1	104% (active)
CC(C)N=C1CCCC1C(=S)SSC(=S)C1CCCC1=NC(C)C (centres undefined)	94.9% (active)
CCOCCCN1C(=O)C2C(C(=O)Nc3ccc(OCC)cc3)C3C=CC2(O3)C1C(=O)NC1CCCCC1 (centres undefined)	-4.97%
COc1cccc2sc(N(CCCN(C)C)C(=O)CCS(=O)(=O)c3ccccc3)nc12	81% (active)
O=[N+]([O-])/C=C/c1ccc2c(ccn2Cc2ccccc2)c1	76.2% (active)
COc1ccc(-c2csc(Cc3nc(O)cs3)n2)cc1	77% (active)
Cc1c(C(=O)NCCN(C)C)oc2ccc(S(=O)(=O)N3CCCC3)cc12	10.1%
CCCCCCCCCCOC(=O)Cn1c(COc2cccc(OC)c2)[n+](C)c2ccccc21	4%
O=C(Nc1ccccc1)c1nnsc1S(=O)(=O)c1ccc(Cl)cc1	19.7%
CCCCCCCCCCOC(=O)C[N+](C)(C)CC1CCCCC1O (centres undefined)	14.4%

— PubChem BioAssay AID602409 (Sanford-Burnham Center for Chemical Genomics, 2012)
